The source of these data is PubChem BioAssay AID588382 (National Center for Advancing Translational Sciences (NCATS), 2011).

Out of some 1,300 compounds screened, about 150 (12%) were called active. A call without a number means that no potency is given here. Inconclusive results (about 30%) are left out. The sample holds actives, similar compounds and a random draw of the others, so the mix is not that of the screen. The call rests on the fitted dose curve; in most records, active means well fitted cell-killing curve with a large enough effect; inconclusive means small, poorly fitted or top-dose-only effect, or effect the other way; inactive means flat fitted curve, though single readings scatter.
Potency means the concentration at half of the fitted maximal effect.

This assay is described as follows: qHTS of small molecules that selectively kill Giardia lamblia: Hit Validation in HepG2 cytotox.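 Further: compound exposure lasted overnight at 37 deg C; nearly all actives have a fitted effect of over 55% in size.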 The settings on record: cell viability; Potency: HepG2 cytotoxicity; series mostly up to 38.3 µM. The gist of the method: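 HepG2 cells seeded and incubated overnight at 37 deg C, then 23 nL compound added by pintool and incubated overnight at 37 deg C. Viability read as ATP luminescence with ATPLite after 15 min at room temperature.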
For the molecule `Cc1ccc(OCC(=O)c2cc(C)n(C)c2C)c([N+](=O)[O-])n1`, the Potency result is “inactive”. As for `O=C(Nc1ccc(S(=O)(=O)N2CCCC2)cc1)c1ccc([N+](=O)[O-])o1`, the Potency is 2.93 µM (active).

As to `C/C(=N\NC(=O)COc1ccc(C)cc1Br)c1cc([N+](=O)[O-])cs1`, the Potency entry is “inactive”.

In the case of `COc1ccc(-n2nc([N+](=O)[O-])c(=NCc3cccnc3)n2O)cc1`, the Potency result is “inactive”.

For the molecule `Cc1cnc([N+](=O)[O-])n1CCOC(=O)NC(=O)c1ccc(C(F)(F)F)cc1`, the Potency result was “inactive”. The value for `COc1cccc([C@@H]2CC=C(C(=O)O)[C@H](c3cccc(Cl)c3)N2S(=O)(=O)c2ccc(C)cc2)c1` was “inactive”; that for `O=C(c1ccc([N+](=O)[O-])o1)N1CCN(Cc2ccccc2)CC1` was “inactive”; that for `CCCc1nc2c(=O)n(C)c(=O)nc-2n(C)n1` was 8.26 µM (active). Regarding `O=C(NN1C(=O)c2ccccc2NC1c1ccc([N+](=O)[O-])o1)c1ccccc1` (configuration not stated), the Potency entry was “inactive”. The value for `COc1cc2nc(N3CCN(C)CC3)nc(NC(C)C)c2cc1OC` was “inactive”; that for `CCn1ncc([N+](=O)[O-])c1C(=O)Nc1nc2cccc(C)c2s1` was “inactive”. As to `O=S(=O)(Nc1cc(Sc2cccc3cccnc23)c(O)c2ccccc12)c1ccc(F)cc1`, the Potency is 4.65 µM (active). Under `CCCCNC(=O)/C(=C\c1ccc([N+](=O)[O-])o1)NC(=O)c1ccccc1` stands “inactive”.

Turning to `COc1ccc(-c2cc3ccccc3oc2=O)cc1NC(=O)c1ccc([N+](=O)[O-])o1`, the Potency entry is “inactive”.

As for `O=C(CSc1ccsc1[N+](=O)[O-])N1CCN(c2ccccn2)CC1`, the Potency result is “inactive”. For `O=[N+]([O-])c1ccc(O/N=[N+](\[O-])N2CCCCC2)c([N+](=O)[O-])c1`, the Potency result is “inactive”. The value for `CN(C)c1ccc(N=Nc2ccccc2C(=O)OCC(=O)N2CCCC2)cc1` was “inactive”. Regarding `O=[N+]([O-])c1ccc(N2CCN(Cc3ccc([N+](=O)[O-])o3)CC2)cc1`, the Potency result was “inactive”. Consider `COc1cccc2sc(N3CCN(C(=O)c4ccc([N+](=O)[O-])o4)CC3)nc12`, for which the Potency result is “inactive”.

For the molecule `Cc1ccc(S(=O)(=O)N2[C@@H](c3ccc(Cl)cc3)C(C(=O)O)=CC[C@H]2c2ccc(Cl)c(Cl)c2)cc1`, the Potency entry was “inactive”. In the case of `Cc1ccc(C2=NCCn3c2c2ccc(C(F)(F)F)cc2[n+]3[O-])cc1`, the Potency entry is “inactive”.

On to `Cc1ccc(CNC(=O)c2ccc([N+](=O)[O-])o2)cc1`, for which the Potency result was “inactive”. Under `Cc1cc(NC(=O)c2ccc([N+](=O)[O-])o2)ccc1NC(=O)c1ccco1` stands 2.93 µM (active); under `CCOC(=O)C1=C(C)NC2=C(C(=O)c3ccccc32)C1c1ccc([N+](=O)[O-])o1` (configuration not stated), “inactive”; under `Cc1cnc([N+](=O)[O-])n1CCOC(=O)NC(=O)c1cccc(F)c1`, “inactive”. Under `O=C(NC1CCS(=O)(=O)C1)c1ccc(N2CCCCC2)c([N+](=O)[O-])c1` (configuration not stated) stands “inactive”; under `CN(C)C(=O)COC(=O)c1cccc(S(=O)(=O)N2CC3(C)CC2CC(C)(C)C3)c1` (configuration not stated), “inactive”. Under `Cc1cccc(NC(=O)c2ccc([N+](=O)[O-])s2)c1C` stands “inactive”; under `O=C(CSc1ccsc1[N+](=O)[O-])NCc1ccccc1`, “inactive”.

With `O=[N+]([O-])c1cccc(S(=O)(=O)c2ccc(NCCOCCO)c([N+](=O)[O-])c2)c1`, the Potency entry is “inactive”.

On to `Nc1c(Cl)cc(C2=NCCn3c2c2ccccc2[n+]3[O-])cc1Cl`, for which the Potency result was “inactive”. The value for `Cc1cccc(CCN=c2c([N+](=O)[O-])nn(-c3ccccc3)n2O)c1` was “inactive”; that for `O=[N+]([O-])c1nn(-c2ccccc2)[n+]([O-])c1N1CCN(c2ccccc2)CC1` was “inactive”; that for `CCn1c(=NC(=O)c2cccc(N3C(=O)CCC3=O)c2)sc2c(OC)ccc(OC)c21` was “inactive”. The value for `O=[N+]([O-])c1cc(S(=O)(=O)Nc2cccc(Cl)c2)ccc1N/N=C/c1ccc(N2CCOCC2)cc1` was “inactive”; that for `[O-][n+]1c2cc(C(F)(F)F)ccc2c2n1CCN=C2c1ccc(Cl)cc1` was “inactive”.

`Clc1ccc(CSc2nc3ccncc3[nH]2)cc1`: the Potency was 1.17 µM (active). The value for `O=[N+]([O-])c1ccc(/C=C/c2ccnc3ccccc23)c([N+](=O)[O-])c1` was “inactive”. The value for `O=[N+]([O-])c1ccc2nc(-c3ccc(OC(F)F)cc3)cn2c1` was “inactive”. With `[O-][n+]1c2ccccc2c2n1CCN=C2c1ccc(Cl)cc1`, the Potency result is “inactive”.

`O=C(COc1cccnc1[N+](=O)[O-])NCc1cccs1`: the Potency result is “inactive”. As for `Cc1ccc(OCC(=O)Nc2cc(S(=O)(=O)N3CCOCC3)ccc2Cl)c([N+](=O)[O-])n1`, the Potency entry was “inactive”.

Consider `CCOC(=O)Cc1csc(NC(=S)NC(=O)c2ccc(C)cc2)n1`, for which the Potency is 2.93 µM (active). The value for `OC(COc1cccc2ccccc12)CN1CCN(c2ccc(Cl)cc2)CC1` (configuration not stated) was “inactive”; that for `COc1cc(/C=C/c2ccc3cccc(OC)c3n2)c(OC(C)=O)c([N+](=O)[O-])c1` was “inactive”. Under `CC(NC(=O)COc1cccnc1[N+](=O)[O-])c1ccc(Cl)cc1Cl` (configuration not stated) stands “inactive”; under `Cc1ccnc(NC(=O)c2ccc3c(c2)OCO3)c1`, 0.585 µM (active); under `COc1ccc(C)cc1NC(=O)c1cc(S(=O)(=O)N2CCCC2)cn1C`, “inactive”.

`NC(=O)c1oc2ccccc2c1NC(=O)c1ccc([N+](=O)[O-])o1`: the Potency was 2.61 µM (active).

On to `CCN(CC)C(=O)Cn1cc([N+](=O)[O-])cc1[N+](=O)[O-]`, for which the Potency entry is “inactive”. Under `Cc1onc(NC(=O)c2ccc([N+](=O)[O-])o2)c1Br` stands “inactive”; under `Cc1ccccc1-c1nc2c(=O)n(C)c(=O)nc-2n(C)n1`, 3.29 µM (active); under `Cc1ccc(NC(=O)c2ccc([N+](=O)[O-])o2)cc1S(=O)(=O)N1CCOCC1`, 13.1 µM (active). The value for `CC12CN3CC(C)(CN(C1)C3c1ccc([N+](=O)[O-])o1)C2` (configuration not stated) was “inactive”.

Regarding `O=C(c1ccc(CSc2nc3ccncc3[nH]2)cc1)N1CCCCCC1`, the Potency was 0.927 µM (active). The value for `COc1cc2sc(-c3ccccc3OC)c(-c3ccc(O)cc3)c2cc1OC` was “inactive”.

With `Cc1cc2ccccn2c1C(=O)c1ccc([N+](=O)[O-])cc1[N+](=O)[O-]`, the Potency entry was “inactive”. For `COc1ccc(-c2cc(=O)c3ccccc3o2)cc1`, the Potency entry is “inactive”. The value for `CC(=O)NC(Cc1cccc(F)c1)C(=O)NC1CCN(c2ncccc2[N+](=O)[O-])CC1` (configuration not stated) was “inactive”; that for `O=C(Nc1ccc2c(c1)nc1n2CCSC1)c1ccco1` was 2.33 µM (active); that for `O=C(N/N=C/c1ccc([N+](=O)[O-])o1)c1cn(-c2ccccc2)nc1-c1ccc(F)cc1` was “inactive”.

Consider `Cc1ccc(Nc2ccc([N+](=O)[O-])nc2[N+](=O)[O-])cc1`, for which the Potency entry is “inactive”. For `CC(C)C(=O)N1CCN(c2ccc(NC(=O)c3ccc([N+](=O)[O-])o3)cc2)CC1`, the Potency was 5.85 µM (active). Regarding `O=[N+]([O-])c1ncc(Br)cc1Nc1ccccc1`, the Potency entry was “inactive”. For `CCOc1ccc(-c2c(C(=O)N/N=C/c3ccc(C)s3)nnn2-c2nonc2N)cc1`, the Potency entry is “inactive”. In the case of `COc1ccc(-c2ncn(CCC#N)c2[N+](=O)[O-])cc1`, the Potency entry is “inactive”. The value for `Cc1cc2nc(-c3ccc[nH]c3=O)[nH]c2cc1C` was 2.33 µM (active); that for `CC1CCCCC1NC(=O)COc1cccnc1[N+](=O)[O-]` (configuration not stated) was “inactive”; that for `O=C(N/N=C/c1ccc([N+](=O)[O-])o1)C1CC1` was “inactive”. The value for `Cc1ncc([N+](=O)[O-])n1CCOC(=O)NC(Nc1ccc(F)cc1)C(Cl)(Cl)Cl` (configuration not stated) was “inactive”; that for `O=C(Nc1nc(-c2cccs2)cs1)c1ccc([N+](=O)[O-])o1` was 1.85 µM (active); that for `Cc1cc(C)cc(Oc2ccc(NC(=O)C3CC=CCC3C(=O)O)cc2)c1` (configuration not stated) was “inactive”. The value for `Cc1cnc([N+](=O)[O-])n1CCOC(=O)NC(=O)c1ccc(F)cc1` was “inactive”; that for `COc1ccc(S(=O)(=O)N2CCCCC2)cc1NC(=O)c1ccc([N+](=O)[O-])o1` was 3.29 µM (active); that for `COc1nn(C(C)C(=O)N2N=C(C(F)F)CC2(O)C(F)F)cc1[N+](=O)[O-]` (configuration not stated) was “inactive”.

In the case of `CCNc1ccc(N=Nc2c(C)n(C)n(-c3ccccc3)c2=O)cc1`, the Potency result is “inactive”.

With `O=C(Nc1ccc(N2CCN(C(=O)c3ccc(Cl)cc3)CC2)cc1)c1ccc([N+](=O)[O-])o1`, the Potency was 3.29 µM (active).

Turning to `O=[N+]([O-])c1nn(-c2ccccc2)[n+]([O-])c1N1CCN(c2ccccc2F)CC1`, the Potency result is “inactive”. The value for `O=C(CCN1C(=O)c2ccccc2C1=O)Nc1ccccc1C(F)(F)F` was “inactive”; that for `O=[N+]([O-])c1cc(/C=N/Nc2nc(N3CCCCC3)nc(N3CCCCC3)n2)ccc1O` was “inactive”. Under `O=c1sc(N2CCN(c3ccc(F)cc3)CC2)nc2ccsc12` stands “inactive”. The value for `COCCn1c(C)cc(C(=O)COc2cccnc2[N+](=O)[O-])c1C` was “inactive”. Take `Nc1nc(F)nc2c1ncn2[C@@H]1O[C@H](CO)[C@@H](O)[C@@H]1O`: the Potency result is “inactive”. In the case of `Cc1ccc(CNC(=O)c2cc(-c3ccccc3C)n(CC3CC(c4cccc([N+](=O)[O-])c4)=NO3)n2)cc1` (configuration not stated), the Potency entry was “inactive”. Take `O=[N+]([O-])c1ccc(/C=[N+](\[O-])CCO)o1`: the Potency result is “inactive”.

`O=C(Nc1ccccc1N1CCOCC1)c1ccc([N+](=O)[O-])o1`: the Potency result was “inactive”. In the case of `O=c1c([N+](=O)[O-])cccn1Cc1ccccc1Cl`, the Potency result is “inactive”. The value for `COc1ccc(S(=O)(=O)N2CCOCC2)cc1NC(=O)COc1cccnc1[N+](=O)[O-]` was “inactive”; that for `Cc1ccc(S(=O)(=O)N2[C@@H](c3ccc(F)cc3)C(C(=O)O)=CC[C@H]2c2cccc(C)c2)cc1` was “inactive”; that for `CN1C(=O)/C(=C/c2ccc(O)c([N+](=O)[O-])c2)NC1=S` was “inactive”. For `CC(NC(=O)C12CC3CC(CC(C3)C1)C2)C(=O)NN=Cc1ccc([N+](=O)[O-])o1` (configuration not stated), the Potency entry was “inactive”.

Regarding `O=C(Cc1csc(Nc2nc(=S)[nH]c3ccccc23)n1)NCCCN1CCN(c2ccccc2F)CC1`, the Potency was 16.5 µM (active).
